These results are taken from PubChem BioAssay (EPA / NIEHS).

Assay [1] in a line: ATG_TCF_b_cat_CIS: Attagene CIS-FACTORIAL HepG2 Assay for human T-Cell-Factor with beta-catenin (TCF/b-cat) (AID 2282965; active means hit-call score of the fitted dose curve at least 0.9, where 1 is the maximum; inactive means score below 0.9). Particulars: HepG2 TCF/beta-catenin cis-reporter transcription, actives raise or lower the signal. The method in brief: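 Cells of the HepG2 line carry transiently transfected reporter units whose promoters respond to endogenous factors. Twenty-four hours post-dosing, reporter mRNA induction is measured by fluorescent RT-PCR and capillary electrophoresis, with DMSO as baseline.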

Assay [2] can be described thus: ATG_TAL_CIS: Attagene CIS-FACTORIAL HepG2 Assay for human TAL Basal Promoter (AID 2282966; active means hit-call score of the fitted dose curve at least 0.9, where 1 is the maximum; inactive means score below 0.9;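 further: background control endpoint measuring basal TAL promoter reporter mRNA not a specific factor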). Particulars: HepG2 Attagene cis-factorial TAL promoter reporter; actives raise or lower the signal. The method in brief:
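Basal-promoter background-control endpoint from a multiplexed HepG2 reporter panel. Cells were exposed 24 h, then reporter mRNA was read by RT-PCR/CE fluorescence and fitted in both directions relative to DMSO.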

A short description of assay [3]: ATG_TGFb_CIS: Attagene CIS-FACTORIAL HepG2 Assay for human Transforming Growth Factor (TGF) (AID 2282967; active means hit-call score of the fitted dose curve at least 0.9, where 1 is the maximum; inactive means score below 0.9). Particulars: HepG2 Attagene CIS TGFb reporter, mRNA transcription; actives raise or lower the signal. An outline of the steps:
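Transcript-level reporter readout: HepG2 transfectants, 24 h exposure, RNA to cDNA, reporter-specific PCR, fluorescent primer extension, capillary sizing against ROX standards. Gain- or loss-of-signal relative to DMSO.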

A short description of assay [4]: ATG_VDRE_CIS: Attagene CIS-FACTORIAL HepG2 Assay for human Vitamin D Receptor Element (VDRE) (AID 2282968; active means hit-call score of the fitted dose curve at least 0.9, where 1 is the maximum; inactive means score below 0.9). Particulars: HepG2 VDRE cis-reporter transcription, actives raise or lower the signal. The method in brief: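 Compounds were applied for 24 h to HepG2 cells transfected with promoter-regulated reporter units. Total RNA was reverse-transcribed, and reporter amplicons were fluorescently labelled and sized by capillary electrophoresis.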

The target in assay [5] is Nuclear receptor subfamily 1 group I member 3 (Homo sapiens) (UniProt Q14994). Kind of assay: ATG_CAR_TRANS: Attagene TRANS-FACTORIAL HepG2 Assay for human Constitutive Androstane Receptor (CAR) (AID 2282969).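 Further: activators raise reporter mRNA above DMSO so AC50 marks induction.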 The following applies: HepG2 Attagene TRANS-FACTORIAL CAR reporter. The method in brief:
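Transiently transfected HepG2, multiplex TRANS reporters (CAR-Gal4 chimera driving GAL4-UAS reporter). 24 h dosing. Readout: reporter transcript by RT-PCR + capillary electrophoresis, fluorescence intensity; positive direction vs DMSO.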

Assay [6] concerns the target Steroid hormone receptor ERR1 (Homo sapiens) (UniProt P11474). Kind of assay: ATG_ERRa_TRANS: Attagene TRANS-FACTORIAL HepG2 Assay for human Estrogen-Related Receptor alpha (ERRa) (AID 2282971). Particulars: HepG2 Attagene TRANS reporter, ERRa transactivation. An outline of the steps:
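HepG2 cells transiently transfected with GAL4-UAS reporter units and chimeric NR-Gal4 constructs; after 24 hour compound incubation, reporter mRNA quantified by RT-PCR, fluorescent labelling and capillary electrophoresis, gain of signal versus DMSO.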

Assay [7] concerns the target X-box-binding protein 1 (Homo sapiens) (UniProt P17861). Kind of assay: ATG_Xbp1_CIS: Attagene CIS-FACTORIAL HepG2 Assay for human X-box Binding Protein 1 (XBP1) (AID 2282972; active means hit-call score of the fitted dose curve at least 0.9, where 1 is the maximum; inactive means score below 0.9). Particulars: HepG2 XBP1 cis-element reporter, Attagene multiplex; actives raise or lower the signal. An outline of the steps:
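Changes in reporter transcript abundance, read by RT-PCR and capillary electrophoresis, reflect endogenous transcription factor activity. Transfected HepG2 cells received compound for 24 hours; DMSO defined baseline for bidirectional analysis.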

Assay [8] in a line: ATG_GAL4_TRANS: Attagene TRANS-FACTORIAL HepG2 Assay for GAL4 (Internal Marker) (AID 2282976). The following applies: HepG2 Attagene TRANS GAL4 internal marker reporter. The method in brief: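 Background-control readout: GAL4-UAS reporter transcript in transiently transfected HepG2 cells after 24 h compound exposure. Measured by RT-PCR, 6-FAM primer extension, HpaI digest and capillary electrophoresis; gain-of-signal fit versus DMSO.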

Assay [9] addresses Glucocorticoid receptor (Homo sapiens) (UniProt P04150). Put plainly: ATG_GR_TRANS: Attagene TRANS-FACTORIAL HepG2 Assay for human Glucocorticoid Receptor (GR) (AID 2282978).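 Further: activators score as hits since higher reporter transcript over DMSO is fitted.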 The following applies: HepG2 Attagene TRANS GR reporter, mRNA transcription. The method in brief:
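In this trans-factorial format, exogenous NR-GAL4 chimeric proteins in transfected HepG2 cells regulate GAL4-UAS reporter transcription. After 24 h treatment, reporter mRNA induction relative to DMSO is read by RT-PCR and capillary electrophoresis.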

In assay [10] the target is Bile acid receptor (Homo sapiens) (UniProt Q96RI1). Put plainly: ATG_FXR_TRANS: Attagene TRANS-FACTORIAL HepG2 Assay for Farnesoid X Receptor (FXR) (AID 2282979).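 Further: hits raise reporter mRNA above DMSO so AC50 marks FXR activation.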 Particulars: HepG2 Attagene TRANS FXR-GAL4 reporter transcription. An outline of the steps:
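HepG2 cells were transiently transfected with GAL4-UAS reporters driven by chimeric NR-Gal4 proteins and dosed for 24 h. Reporter mRNA was quantified by RT-PCR, fluorescent labelling, HpaI digestion and capillary electrophoresis, with gain of signal scored versus DMSO.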

In assay [11] the target is Oxysterols receptor LXR-alpha (Homo sapiens) (UniProt Q13133). Put plainly: ATG_LXRa_TRANS: Attagene TRANS-FACTORIAL HepG2 Assay for human Liver X Receptor alpha (LXRa) (AID 2282980). Particulars: HepG2 Attagene TRANS reporter, LXRa transactivation. The method in brief: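 HepG2 cells transiently transfected with GAL4-UAS reporter units for chimeric NR-Gal4 proteins, exposed to chemicals for 24 h. Reporter mRNA quantified by RT-PCR and capillary electrophoresis; gain of signal fitted relative to DMSO.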

Assay [12] concerns the target Oxysterols receptor LXR-beta (Homo sapiens) (UniProt P55055). Put plainly: ATG_LXRb_TRANS: Attagene TRANS-FACTORIAL HepG2 Assay for human Liver X Receptor beta (LXRb) (AID 2282981). Particulars: HepG2 Attagene TRANS GAL4-LXRb reporter, mRNA. The method in brief: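 Multiplexed reporter assay, HepG2, 24 h dosing. Fluorescence of labelled RT-PCR products after capillary electrophoresis gives transcript level; positive fitting direction relative to DMSO.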

Assay [13] has as its target Hepatocyte nuclear factor 4-alpha (Homo sapiens) (UniProt P41235). Kind of assay: ATG_HNF4a_TRANS: Attagene TRANS-FACTORIAL HepG2 Assay for human Hepatocyte Nuclear Factor 4 alpha (HNF4a) (AID 2282982). Particulars: HepG2 HNF4a transactivation reporter, mRNA readout. The method in brief: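 Endpoint reflects transcriptional activation of a GAL4-UAS reporter by an HNF4a-GAL4 chimera in transfected HepG2 cells, 24 h post-dosing. Fluorescence from RT-PCR products separated by capillary electrophoresis; DMSO baseline.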

A short description of assay [14]: ATG_M_06_TRANS: Attagene TRANS-FACTORIAL HepG2 Assay for M06 Transcription Factor (Internal Marker) (AID 2282983). Particulars: HepG2 Attagene TRANS M06 internal marker reporter. The method in brief: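 mRNA levels of a reporter transcript, quantified as FAM fluorescence on capillary electrophoresis, served as readout. HepG2 cells expressing exogenous GAL4-chimera reporter constructs were exposed for 24 h. Gain of signal over DMSO was evaluated.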

Assay [15] concerns the target Nuclear receptor subfamily 4 group A member 2 (Homo sapiens) (UniProt P43354). Put plainly: ATG_NURR1_TRANS: Attagene TRANS-FACTORIAL HepG2 Assay for human Nuclear Receptor Related Protein 1 (NURR1) (AID 2282985). Particulars: HepG2 Attagene TRANS reporter, mRNA readout. The method in brief: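 Endpoint: reporter mRNA increase relative to DMSO. HepG2 cells transfected with reporter units, treated 24 h; RNA processed by RT-PCR, labelling, HpaI digestion and capillary electrophoresis.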

Assay [16] has as its target Transcriptional activator Myb (Homo sapiens) (UniProt P10242). Put plainly: ATG_Myb_CIS: Attagene CIS-FACTORIAL HepG2 Assay for human Myeloblastosis (Myb) Proto-Oncogene Transcription Factor (AID 2282986; active means hit-call score of the fitted dose curve at least 0.9, where 1 is the maximum; inactive means score below 0.9). The following applies: HepG2 Attagene CIS-FACTORIAL Myb reporter transcription; actives raise or lower the signal. An outline of the steps:
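Steps: transfect HepG2 with cis-regulated reporter units; dose with chemical for 24 h; isolate RNA, reverse-transcribe, PCR-amplify and FAM-label reporter sequences; digest with HpaI; resolve by capillary electrophoresis. Activity fitted in both directions relative to DMSO.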

For assay [17], the target named is Estrogen receptor (Homo sapiens) (UniProt P03372). Kind of assay: ATG_ERa_TRANS: Attagene TRANS-FACTORIAL HepG2 Assay for human Estrogen Receptor alpha (ERa) (AID 2282970). The following applies: HepG2 Attagene TRANS ERa GAL4 reporter, mRNA. An outline of the steps: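 Gal4-fusion ERa transactivation, measured as reporter transcript level in transiently transfected HepG2 cells. Exposure 24 h; RT-PCR plus capillary electrophoresis with fluorescence detection.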

Assay [18] can be described thus: ATG_M_19_TRANS: Attagene TRANS-FACTORIAL HepG2 Assay for M19 Transcription Factor (Internal Marker) (AID 2282974). The following applies: HepG2 Attagene TRANS-FACTORIAL M19 internal marker reporter. The method in brief:
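Cells: human HepG2, transiently transfected with multiplexed reporter transcription units. Exposure: 24 h. Detection: RT-PCR of reporter mRNA with capillary electrophoresis. Analysis: gain-of-signal vs DMSO.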

Inconclusive results are not listed. Some compounds were tested as several samples or in several runs, with calls that do not always agree. Calls of active or inactive are those of the source. How the source made its calls, unless noted: active means hit-call score of the fitted dose curve at least 0.9, where 1 is the maximum; inconclusive means response in the unintended direction; inactive means score below 0.9.

Bile acid receptor (Homo sapiens), sequence (Q96RI1 whole entry, looked up, the tested form may be a part): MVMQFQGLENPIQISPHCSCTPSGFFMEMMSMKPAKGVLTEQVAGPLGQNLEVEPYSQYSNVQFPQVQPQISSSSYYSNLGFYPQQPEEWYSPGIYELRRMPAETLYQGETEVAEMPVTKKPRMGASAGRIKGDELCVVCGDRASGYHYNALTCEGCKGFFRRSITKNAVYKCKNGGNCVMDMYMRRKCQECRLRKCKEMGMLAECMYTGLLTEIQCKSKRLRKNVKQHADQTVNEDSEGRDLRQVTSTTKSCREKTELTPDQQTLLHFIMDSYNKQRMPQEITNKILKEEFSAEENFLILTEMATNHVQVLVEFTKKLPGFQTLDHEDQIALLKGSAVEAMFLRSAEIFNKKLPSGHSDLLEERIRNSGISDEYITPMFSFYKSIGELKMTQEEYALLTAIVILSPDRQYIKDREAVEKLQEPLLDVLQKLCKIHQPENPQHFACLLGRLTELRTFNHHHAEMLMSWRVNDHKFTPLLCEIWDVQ
Glucocorticoid receptor (Homo sapiens), sequence (P04150 whole entry, looked up, the tested form may be a part): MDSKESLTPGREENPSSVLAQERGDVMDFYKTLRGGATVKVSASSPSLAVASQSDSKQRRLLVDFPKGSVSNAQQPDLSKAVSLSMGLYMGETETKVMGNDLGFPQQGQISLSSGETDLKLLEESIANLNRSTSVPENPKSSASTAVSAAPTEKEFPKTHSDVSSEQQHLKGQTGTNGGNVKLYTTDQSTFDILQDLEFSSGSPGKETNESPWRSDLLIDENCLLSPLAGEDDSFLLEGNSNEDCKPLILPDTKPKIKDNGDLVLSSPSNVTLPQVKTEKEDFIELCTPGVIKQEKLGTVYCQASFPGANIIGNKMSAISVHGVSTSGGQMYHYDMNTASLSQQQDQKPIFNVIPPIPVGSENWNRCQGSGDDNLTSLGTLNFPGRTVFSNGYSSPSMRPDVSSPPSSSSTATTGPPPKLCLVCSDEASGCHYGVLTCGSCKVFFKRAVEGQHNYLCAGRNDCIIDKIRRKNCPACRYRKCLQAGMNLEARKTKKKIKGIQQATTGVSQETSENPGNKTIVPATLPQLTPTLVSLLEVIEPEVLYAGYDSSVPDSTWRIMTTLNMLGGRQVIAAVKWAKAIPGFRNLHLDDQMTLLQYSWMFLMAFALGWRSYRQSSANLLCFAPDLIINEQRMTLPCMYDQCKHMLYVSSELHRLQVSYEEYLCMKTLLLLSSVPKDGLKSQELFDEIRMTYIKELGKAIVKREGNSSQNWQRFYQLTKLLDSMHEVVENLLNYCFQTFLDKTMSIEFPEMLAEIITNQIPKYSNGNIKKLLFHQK
Transcriptional activator Myb (Homo sapiens), sequence (P10242 whole entry, looked up): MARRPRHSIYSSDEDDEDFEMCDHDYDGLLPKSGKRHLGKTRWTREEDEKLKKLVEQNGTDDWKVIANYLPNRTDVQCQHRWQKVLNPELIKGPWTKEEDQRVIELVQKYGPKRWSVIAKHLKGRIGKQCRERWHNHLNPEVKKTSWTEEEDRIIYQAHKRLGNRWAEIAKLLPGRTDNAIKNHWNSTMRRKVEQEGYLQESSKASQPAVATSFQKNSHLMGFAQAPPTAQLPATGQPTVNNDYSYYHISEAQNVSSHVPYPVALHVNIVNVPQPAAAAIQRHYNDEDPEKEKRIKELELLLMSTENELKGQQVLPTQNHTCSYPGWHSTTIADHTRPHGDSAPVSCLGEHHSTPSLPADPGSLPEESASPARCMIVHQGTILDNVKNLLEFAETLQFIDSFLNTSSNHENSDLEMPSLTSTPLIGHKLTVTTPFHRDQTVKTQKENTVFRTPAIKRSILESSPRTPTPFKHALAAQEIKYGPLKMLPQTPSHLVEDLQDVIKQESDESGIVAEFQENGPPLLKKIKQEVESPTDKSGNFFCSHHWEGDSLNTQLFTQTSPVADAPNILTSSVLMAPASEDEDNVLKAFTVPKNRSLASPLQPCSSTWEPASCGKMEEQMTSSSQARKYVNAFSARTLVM
Estrogen receptor (Homo sapiens), sequence (P03372 whole entry, looked up, the tested form may be a part): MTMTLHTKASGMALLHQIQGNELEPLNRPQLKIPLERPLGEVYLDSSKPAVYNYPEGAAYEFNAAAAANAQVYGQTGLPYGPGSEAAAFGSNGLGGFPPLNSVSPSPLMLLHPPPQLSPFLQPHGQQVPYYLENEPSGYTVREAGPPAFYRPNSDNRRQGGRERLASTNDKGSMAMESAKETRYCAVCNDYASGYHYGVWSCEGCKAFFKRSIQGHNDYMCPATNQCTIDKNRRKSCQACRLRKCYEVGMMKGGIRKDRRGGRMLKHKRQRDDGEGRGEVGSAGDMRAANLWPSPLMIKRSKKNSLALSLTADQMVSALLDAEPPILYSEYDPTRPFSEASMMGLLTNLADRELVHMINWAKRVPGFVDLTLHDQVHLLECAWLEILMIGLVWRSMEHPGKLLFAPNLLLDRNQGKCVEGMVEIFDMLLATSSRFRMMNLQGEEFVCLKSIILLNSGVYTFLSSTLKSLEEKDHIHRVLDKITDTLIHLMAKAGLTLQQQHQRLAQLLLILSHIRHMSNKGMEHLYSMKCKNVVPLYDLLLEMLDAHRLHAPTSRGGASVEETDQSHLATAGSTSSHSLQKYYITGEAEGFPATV
Nuclear receptor subfamily 4 group A member 2 (Homo sapiens), sequence (P43354 whole entry, looked up): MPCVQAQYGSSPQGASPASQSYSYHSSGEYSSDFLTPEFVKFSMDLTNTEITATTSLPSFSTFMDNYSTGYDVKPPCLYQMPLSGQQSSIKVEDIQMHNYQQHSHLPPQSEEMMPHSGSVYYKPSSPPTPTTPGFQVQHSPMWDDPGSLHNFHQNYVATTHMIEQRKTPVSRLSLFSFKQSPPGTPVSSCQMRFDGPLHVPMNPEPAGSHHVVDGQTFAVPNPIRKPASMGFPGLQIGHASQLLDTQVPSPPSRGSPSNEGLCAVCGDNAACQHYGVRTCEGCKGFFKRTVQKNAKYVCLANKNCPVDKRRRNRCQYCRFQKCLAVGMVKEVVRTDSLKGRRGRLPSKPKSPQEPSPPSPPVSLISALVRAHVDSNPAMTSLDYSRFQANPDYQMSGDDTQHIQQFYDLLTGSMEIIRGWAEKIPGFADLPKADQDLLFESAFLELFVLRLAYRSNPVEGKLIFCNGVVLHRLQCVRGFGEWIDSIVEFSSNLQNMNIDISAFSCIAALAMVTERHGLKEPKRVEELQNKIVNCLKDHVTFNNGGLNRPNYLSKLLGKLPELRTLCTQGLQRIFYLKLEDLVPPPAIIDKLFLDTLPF
Hepatocyte nuclear factor 4-alpha (Homo sapiens), sequence (P41235 whole entry, looked up, the tested form may be a part): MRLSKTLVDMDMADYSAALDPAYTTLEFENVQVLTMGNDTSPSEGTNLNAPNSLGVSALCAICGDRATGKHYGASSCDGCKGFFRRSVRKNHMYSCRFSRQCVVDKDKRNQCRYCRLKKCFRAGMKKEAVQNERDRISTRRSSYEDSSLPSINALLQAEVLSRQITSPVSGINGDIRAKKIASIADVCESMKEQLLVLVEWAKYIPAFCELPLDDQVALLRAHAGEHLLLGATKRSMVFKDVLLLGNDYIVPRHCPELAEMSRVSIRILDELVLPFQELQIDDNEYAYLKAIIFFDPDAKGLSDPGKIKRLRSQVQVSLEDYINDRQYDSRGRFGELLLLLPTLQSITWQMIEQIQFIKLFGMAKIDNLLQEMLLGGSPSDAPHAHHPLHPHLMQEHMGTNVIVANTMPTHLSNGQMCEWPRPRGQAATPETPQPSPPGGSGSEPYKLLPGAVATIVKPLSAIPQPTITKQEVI
Oxysterols receptor LXR-beta (Homo sapiens), sequence (P55055 whole entry, looked up, the tested form may be a part): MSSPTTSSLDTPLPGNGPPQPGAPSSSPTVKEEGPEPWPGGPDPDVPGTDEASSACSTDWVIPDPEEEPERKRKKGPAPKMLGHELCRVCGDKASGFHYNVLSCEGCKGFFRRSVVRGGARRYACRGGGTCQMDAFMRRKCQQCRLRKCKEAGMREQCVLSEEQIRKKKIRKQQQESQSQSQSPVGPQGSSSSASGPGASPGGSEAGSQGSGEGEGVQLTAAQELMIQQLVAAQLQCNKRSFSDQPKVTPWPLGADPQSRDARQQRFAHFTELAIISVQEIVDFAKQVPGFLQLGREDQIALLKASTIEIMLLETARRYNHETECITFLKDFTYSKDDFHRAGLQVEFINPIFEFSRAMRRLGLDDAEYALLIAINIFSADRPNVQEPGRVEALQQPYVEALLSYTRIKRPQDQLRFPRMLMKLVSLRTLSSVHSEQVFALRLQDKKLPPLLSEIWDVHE
X-box-binding protein 1 (Homo sapiens), sequence (P17861 whole entry, looked up): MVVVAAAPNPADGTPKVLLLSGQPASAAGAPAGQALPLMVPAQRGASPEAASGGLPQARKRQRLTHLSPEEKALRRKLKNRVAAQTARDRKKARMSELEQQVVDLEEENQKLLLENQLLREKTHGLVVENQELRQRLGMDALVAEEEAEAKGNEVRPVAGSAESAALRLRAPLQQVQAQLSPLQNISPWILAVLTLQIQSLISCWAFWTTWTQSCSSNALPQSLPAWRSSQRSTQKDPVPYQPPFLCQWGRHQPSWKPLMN
Oxysterols receptor LXR-alpha (Homo sapiens), sequence (Q13133 whole entry, looked up, the tested form may be a part): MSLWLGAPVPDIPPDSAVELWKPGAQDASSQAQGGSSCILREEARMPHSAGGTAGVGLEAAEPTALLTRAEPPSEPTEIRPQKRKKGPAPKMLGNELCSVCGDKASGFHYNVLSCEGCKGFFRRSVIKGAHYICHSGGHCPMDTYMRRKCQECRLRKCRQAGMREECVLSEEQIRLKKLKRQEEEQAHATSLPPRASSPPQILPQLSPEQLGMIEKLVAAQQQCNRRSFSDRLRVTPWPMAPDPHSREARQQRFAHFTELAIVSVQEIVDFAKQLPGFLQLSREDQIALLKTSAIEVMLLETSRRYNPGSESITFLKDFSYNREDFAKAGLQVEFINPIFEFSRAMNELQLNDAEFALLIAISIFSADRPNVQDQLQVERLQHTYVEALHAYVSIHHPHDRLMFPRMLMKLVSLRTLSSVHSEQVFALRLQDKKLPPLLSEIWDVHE

`OCC(F)(F)C(F)(F)C(F)(F)F`: the compound was called inactive in [1], in assay [2], in [3], in assay [4], in assay [5] and in assay [6]. In addition, the outcome in assay [7], in assay [8], in assay [9], in [10], in assay [11] and in assay [12] was inactive. Besides, the compound was called inactive in assay [13], in [14], in assay [15] and in assay [16].

Consider `CC(C)(C)c1ccc(OC2CCCCC2O)cc1` (centres undefined), for which the compound was called inactive in [1], in assay [2], in assay [3], in assay [5], in assay [17] and in [7]. Also, the result in [8], in [10], in assay [11] and in assay [12] was inactive. Also, the AC50 in [4] was 26.8 µM (active); in [15] it was 100 µM (active).

`C=C(C)C(=O)OCCC(F)(F)C(F)(F)C(F)(F)C(F)(F)C(F)(C(F)(F)F)C(F)(F)F`: the call in [1], in assay [2], in assay [3], in [4], in assay [5] and in [7] was inactive. Further, the result in [9], in [10], in assay [11], in assay [12], in [14] and in assay [16] was inactive. Also, in assay [17], the AC50 is 7.49 µM (active).

For `O=C(O)C(F)(OC(F)(F)C(F)(OC(F)(F)C(F)(F)C(F)(F)F)C(F)(F)F)C(F)(F)F` (centres undefined), the outcome in [1], in assay [2], in assay [3], in assay [4], in assay [17] and in assay [6] was inactive. The call in [7], in assay [18], in assay [8], in assay [10], in assay [11] and in [12] was inactive. Also, the compound was called inactive in assay [13], in assay [14], in assay [15] and in assay [16]. Besides, the AC50 is 18.4 µM (active) in [17] and 98.8 µM (active) in assay [15].
